Screen size: about 5,500 compounds; about 2,000 (36%) were called active. About 18% were inconclusive and are not listed. No stated cut-off is given here; in the data, active means normalized growth mostly below about 0.91 (no sharp cut-off); inconclusive means no clear call, values can overlap the other calls; inactive means mostly above about 0.92. The list shows a part of the results.
Assay: chemical genetic growth profiling, strain panel (AID 1159580);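 further: tested at 20 µM; growth read once vehicle control cultures reached saturation at 30 °C; 1 = growth at the plate median or of vehicle wells; lower values mean less growth of the strain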
Details: growth OD
[1] = S. cerevisiae deletion strains, locus YDL101C, strain DUN1, active compounds read low
[2] = S. cerevisiae deletion strains, locus YHR030C, strain SLT2, active compounds read low

Measured: normalized growth

O=[N+]([O-])c1ccc(NCCCCCO)nc1
inactive: S. cerevisiae deletion strains, locus YAL013W, strain DEP1, active compounds read low 0.988 | S. cerevisiae deletion strains, locus YBR229C, strain ROT2, active compounds read low 0.98 | S. cerevisiae deletion strains, locus YCL061C, strain MRC1, active compounds read low 0.977 | [1] 0.966 | S. cerevisiae deletion strains, locus YDL134C, strain PPH21, active compounds read low 0.998 | S. cerevisiae deletion strains, locus YDR150W, strain NUM1, active compounds read low 0.975 | S. cerevisiae deletion strains, locus YEL061C, strain CIN8, active compounds read low 1.03 | S. cerevisiae deletion strains, locus YGR078C, strain PAC10, active compounds read low 0.987 | [2] 0.974 | S. cerevisiae deletion strains, locus YHR087W, strain rtc3, active compounds read low 1.05 | S. cerevisiae deletion strains, locus YJL187C, strain SWE1, active compounds read low 1 | S. cerevisiae deletion strains, locus YJR043C, strain POL32, active compounds read low 0.981 | S. cerevisiae deletion strains, locus YJR075W, strain HOC1, active compounds read low 1.02 | S. cerevisiae deletion strains, locus YKL190W, strain CNB1, active compounds read low 1.01 | S. cerevisiae deletion strains, locus YLR039C, strain RIC1, active compounds read low 0.936 | S. cerevisiae deletion strains, locus YLR058C, strain SHM2 (second series), active compounds read low 0.993 | S. cerevisiae deletion strains, locus YLR085C, strain ARP6, active compounds read low 0.993 | S. cerevisiae deletion strains, locus YLR262C, strain YPT6, active compounds read low 1.01 | S. cerevisiae deletion strains, locus YML094W, strain GIM5, active compounds read low 1.04 | S. cerevisiae deletion strains, locus YMR219W, strain ESC1, active compounds read low 1.01 | S. cerevisiae deletion strains, locus YMR263W, strain SAP30, active compounds read low 0.999 | S. cerevisiae deletion strains, locus YMR307W, strain GAS1, active compounds read low 1.07 | S. cerevisiae deletion strains, locus YNL153C, strain GIM3, active compounds read low 0.986 | S. cerevisiae deletion strains, locus YNL298W, strain CLA4 (second series), active compounds read low 0.967 | S. cerevisiae deletion strains, locus YNL322C, strain KRE1, active compounds read low 0.992 | S. cerevisiae deletion strains, locus YNR030W, strain Alg12, active compounds read low 0.99 | S. cerevisiae deletion strains, locus YOL006C, strain TOP1, active compounds read low 0.955 | S. cerevisiae deletion strains, locus YPL055C, strain LGE1, active compounds read low 1.04 | S. cerevisiae deletion strains, locus YPL241C, strain CIN2, active compounds read low 0.974 | S. cerevisiae deletion strains, locus YPR135W, strain CTF4, active compounds read low 0.958 | S. cerevisiae strains, strain wild type, active compounds read low 0.996

O=[N+]([O-])c1ccc(NCc2ccc(Cl)c(Cl)c2)nc1
active: [2] 0.733 | S. cerevisiae deletion strains, locus YLR113W, strain HOG1, active compounds read low 0.657 | S. cerevisiae deletion strains, locus YPL256C, strain CLN2, active compounds read low 0.763
inactive: S. cerevisiae deletion strains, locus YAR019C, strain CDC15, active compounds read low 0.931 | S. cerevisiae deletion strains, locus YBL105C, strain PKC1, active compounds read low 0.936 | S. cerevisiae deletion strains, locus YBR135W, strain CKS1, active compounds read low 0.936 | S. cerevisiae deletion strains, locus YBR136W, strain MEC1, active compounds read low 0.944 | S. cerevisiae deletion strains, locus YBR160W, strain CDC28, active compounds read low 0.941 | S. cerevisiae deletion strains, locus YDL017W, strain CDC7, active compounds read low 0.946 | S. cerevisiae deletion strains, locus YDL028C, strain MPS1, active compounds read low 0.946 | [1] 0.925 | S. cerevisiae deletion strains, locus YDL108W, strain KIN28, active compounds read low 0.942 | S. cerevisiae deletion strains, locus YDL132W, strain cdc53, active compounds read low 0.919 | S. cerevisiae deletion strains, locus YDL214C, strain PRR2, active compounds read low 0.857 | S. cerevisiae deletion strains, locus YDR052C, strain DBF4, active compounds read low 0.953 | S. cerevisiae deletion strains, locus YDR054C, strain cdc34, active compounds read low 0.918 | S. cerevisiae deletion strains, locus YDR226W, strain ADK1, active compounds read low 0.937 | S. cerevisiae deletion strains, locus YDR477W, strain SNF1, active compounds read low 0.882 | S. cerevisiae deletion strains, locus YER123W, strain YCK3, active compounds read low 0.862 | S. cerevisiae deletion strains, locus YER133W, strain GLC7, active compounds read low 0.842 | S. cerevisiae deletion strains, locus YFL009W, strain cdc4, active compounds read low 0.923 | S. cerevisiae deletion strains, locus YFL029C, strain CAK1, active compounds read low 0.931 | S. cerevisiae deletion strains, locus YFR003C, strain YPI1, active compounds read low 0.944 | S. cerevisiae deletion strains, locus YFR019W, strain FAB1, active compounds read low 0.907 | S. cerevisiae deletion strains, locus YFR028C, strain CDC14, active compounds read low 0.917 | S. cerevisiae deletion strains, locus YGR040W, strain KSS1, active compounds read low 0.884 | S. cerevisiae deletion strains, locus YGR052W, strain FMP48, active compounds read low 0.861 | S. cerevisiae deletion strains, locus YGR092W, strain DBF2, active compounds read low 0.852 | S. cerevisiae deletion strains, locus YHR079C, strain IRE1, active compounds read low 0.78 | S. cerevisiae deletion strains, locus YHR082C, strain KSP1, active compounds read low 0.906 | S. cerevisiae deletion strains, locus YHR205W, strain SCH9, active compounds read low 0.81 | S. cerevisiae deletion strains, locus YIL147C, strain SLN1, active compounds read low 0.94 | S. cerevisiae deletion strains, locus YJL095W, strain BCK1, active compounds read low 0.774 | S. cerevisiae deletion strains, locus YJL128C, strain PBS2, active compounds read low 0.839 | S. cerevisiae deletion strains, locus YJL157C, strain FAR1, active compounds read low 0.883 | S. cerevisiae deletion strains, locus YJR016C, strain ILV3, active compounds read low 0.939 | S. cerevisiae deletion strains, locus YJR066W, strain TOR1 (second series), active compounds read low 0.892 | S. cerevisiae deletion strains, locus YJR066W, strain TOR1, active compounds read low 0.898 | S. cerevisiae deletion strains, locus YKL048C, strain ELM1, active compounds read low 0.913 | S. cerevisiae deletion strains, locus YKL067W, strain YNK1, active compounds read low 0.891 | S. cerevisiae deletion strains, locus YKL101W, strain HSL1, active compounds read low 0.875 | S. cerevisiae deletion strains, locus YKL193C, strain SDS22, active compounds read low 0.935 | S. cerevisiae deletion strains, locus YKL203C, strain TOR2, active compounds read low 0.948 | S. cerevisiae deletion strains, locus YLR133W, strain CKI1, active compounds read low 0.911 | S. cerevisiae deletion strains, locus YLR403W, strain SFP1, active compounds read low 0.865 | S. cerevisiae deletion strains, locus YML070W, strain DAK1, active compounds read low 0.854 | S. cerevisiae deletion strains, locus YMR001C, strain CDC5, active compounds read low 0.938 | S. cerevisiae deletion strains, locus YMR205C, strain PFK2 (second series), active compounds read low 0.875 | S. cerevisiae deletion strains, locus YMR277W, strain FCP1, active compounds read low 0.932 | S. cerevisiae deletion strains, locus YNL006W, strain LST8, active compounds read low 0.916 | S. cerevisiae deletion strains, locus YNL020C, strain ARK1, active compounds read low 0.893 | S. cerevisiae deletion strains, locus YNL161W, strain CBK1, active compounds read low 0.93 | S. cerevisiae deletion strains, locus YNL183C, strain NPR1, active compounds read low 0.934 | S. cerevisiae deletion strains, locus YNL207W, strain RIO2, active compounds read low 0.937 | S. cerevisiae deletion strains, locus YNL222W, strain SSU72, active compounds read low 0.927 | S. cerevisiae deletion strains, locus YNL307C, strain MCK1 (second series), active compounds read low 0.91 | S. cerevisiae deletion strains, locus YOL078W, strain AVO1, active compounds read low 0.926 | S. cerevisiae deletion strains, locus YOL136C, strain PFK27, active compounds read low 0.864 | S. cerevisiae deletion strains, locus YOR061W, strain CKA2, active compounds read low 0.884 | S. cerevisiae deletion strains, locus YOR119C, strain RIO1, active compounds read low 0.949 | S. cerevisiae deletion strains, locus YOR231W, strain MKK1, active compounds read low 0.87 | S. cerevisiae deletion strains, locus YOR329C, strain SCD5, active compounds read low 0.933 | S. cerevisiae deletion strains, locus YPL031C, strain PHO85, active compounds read low 0.88 | S. cerevisiae deletion strains, locus YPL153C, strain RAD53, active compounds read low 0.895 | S. cerevisiae deletion strains, locus YPL204W, strain HRR25, active compounds read low 0.869 | S. cerevisiae deletion strains, locus YPL209C, strain IPL1, active compounds read low 0.943 | S. cerevisiae deletion strains, locus YPR025C, strain CCL1, active compounds read low 0.93 | S. cerevisiae deletion strains, locus YPR106W, strain ISR1, active compounds read low 0.918 | S. cerevisiae deletion strains, locus YPR111W, strain DBF20, active compounds read low 0.909 | S. cerevisiae deletion strains, strain NNK1, active compounds read low 0.891 | S. cerevisiae deletion strains, strain TSCII, active compounds read low 0.93

Reference: PubChem BioAssay AID1159580 (chemical genetic matrix, 2015)
